Bioassay records (PubChem)
Efflux pump inh = inhibitors of Candida antifungal efflux pumps expressed in yeast; S. cerevisiae Candida pump triplex, Nile Red efflux; inhibition, % at 10 µM; 0.44% of 330,000 active;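 active means plate passing quality check with inhibition over a set limit, or well fluorescence over plate mean plus 4 SD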;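 further: Nile Red retained in pooled yeast measured as flow cytometry median fluorescence; 0% = buffer negative control and 100% = Enniatin B positive control; higher means more Nile Red kept so more efflux inhibition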
PHOSPHO1 inh = inhibitors of human PHOSPHO1 phosphatase | Q8TCT1 | recombinant PHOSPHO1, absorbance phosphatase assay | inhibition, % at 13.3 µM | 1.1% of 290,000 active | AID 1565; in the data active means inhibition above about 60%
H9c2 protect = protects H9c2 cardiomyocytes from peroxide injury | H2O2 injury protection, ATPLite, 2 h | protection from H2O2 cell death, % at 20 µM | 0.63% of 360,000 active;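 active means compounds giving at least 50% protection of heart cells from peroxide-induced death in the single-dose screen, raw or plate-pattern-corrected value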;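 further: 0% = DMSO wells with peroxide and 100% = DMSO wells without peroxide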
Calb FLC = C. albicans growth modulation with fluconazole; C. albicans CaCi-2 (fluconazole-resistant clinical isolate) + fluconazole, Alamar Blue growth, 48 h; growth inhibition, % (no concentration beside the values); 0.57% of 300,000 active; AID 1979;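 active means growth inhibition above about 58% in most replicates, limit read from the data, passing the limit was not always enough; inconclusive means exactly half the replicates above a set limit; inactive means most replicates below a set limit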;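 further: all wells also contain fluconazole at 8 µg/ml as a sub-toxic cotreatment; 0% = median of DMSO wells and 100% = median of geldanamycin control wells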
Cl transport mod = modulates chloride dependent transport by human KCC2; Q9H2X9; KCC2 cells, thallium flux FluoZin-2 fluorescence; B-score of Tl+ flux slope (higher = more flux/activation; lower = inhibition) at 10 µM; 2.2% of 190,000 active; AID 1456;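 active means thallium flux slope and its plate-corrected score both differing from the plate sample mean at a set confidence after two filtering rounds, in either direction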;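 further: slope of fluorescence scaled to starting intensity during 10 to 20 s after thallium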
Target sequence (Q9H2X9 whole entry, looked up): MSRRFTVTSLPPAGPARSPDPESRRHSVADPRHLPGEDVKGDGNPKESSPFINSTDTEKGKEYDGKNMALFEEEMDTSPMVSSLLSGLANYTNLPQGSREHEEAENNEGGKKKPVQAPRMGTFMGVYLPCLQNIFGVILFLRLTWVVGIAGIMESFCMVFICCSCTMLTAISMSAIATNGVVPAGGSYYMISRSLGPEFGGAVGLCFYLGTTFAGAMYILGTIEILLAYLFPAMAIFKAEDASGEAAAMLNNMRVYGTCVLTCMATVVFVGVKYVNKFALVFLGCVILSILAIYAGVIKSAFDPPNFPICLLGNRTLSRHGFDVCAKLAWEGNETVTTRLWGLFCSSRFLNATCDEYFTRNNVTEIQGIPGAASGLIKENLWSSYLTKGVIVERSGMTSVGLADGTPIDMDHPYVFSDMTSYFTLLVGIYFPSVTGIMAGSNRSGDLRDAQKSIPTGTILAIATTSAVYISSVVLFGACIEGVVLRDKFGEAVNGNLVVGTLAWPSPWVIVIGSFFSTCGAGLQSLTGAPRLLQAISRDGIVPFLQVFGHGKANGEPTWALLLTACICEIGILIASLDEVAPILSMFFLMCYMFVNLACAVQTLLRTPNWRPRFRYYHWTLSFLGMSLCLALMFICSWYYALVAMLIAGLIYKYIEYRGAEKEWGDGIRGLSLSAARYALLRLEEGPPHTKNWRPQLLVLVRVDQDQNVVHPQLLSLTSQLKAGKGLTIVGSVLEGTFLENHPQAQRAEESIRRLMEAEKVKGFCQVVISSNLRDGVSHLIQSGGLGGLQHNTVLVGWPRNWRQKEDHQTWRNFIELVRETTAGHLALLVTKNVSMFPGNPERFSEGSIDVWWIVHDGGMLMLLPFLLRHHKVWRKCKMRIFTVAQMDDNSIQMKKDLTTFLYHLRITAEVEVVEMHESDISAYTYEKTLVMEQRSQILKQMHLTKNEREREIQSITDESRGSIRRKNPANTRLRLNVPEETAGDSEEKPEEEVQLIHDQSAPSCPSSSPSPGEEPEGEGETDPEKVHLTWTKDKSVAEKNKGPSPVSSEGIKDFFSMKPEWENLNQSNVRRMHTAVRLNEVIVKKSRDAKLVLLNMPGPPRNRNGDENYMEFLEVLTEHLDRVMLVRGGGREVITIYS
KCC2 secondary = KCC2 (human) modulation, secondary assay. HEK293-KCC2, thallium flux, FluoZin2 fluorescence; hits give high values. 15% of 3,700 active. normalised thallium flux (F/F0 slope) at 10 µM. shares compounds with Cl transport mod;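 active means thallium flux slope above the same plate's solvent-only control mean plus 3 SD; inconclusive means the two replicate wells disagree; inactive means no significant difference from solvent-only control wells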
KCC2 bumet counter = bumetanide-insensitive thallium flux in KCC2 cells with ouabain, counter-screen; HEK293-KCC2 + bumetanide/ouabain, thallium flux FluoZin2; hits give high values; 49% of 3,700 active; normalized thallium flux at 10 µM; AID 1714; shares compounds with Cl transport mod;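 active means thallium entry rate above the same plate's blocked-transporter control wells by more than 3 SD; inconclusive means the two repeat wells disagree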;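 further: raw slope of fluorescence over initial fluorescence between 10 and 20 s after thallium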
KCC2 sec2 = confirmation of human KCC2 transport modulators; shares compounds with Cl transport mod; HEK293-KCC2, thallium flux FluoZin2 fluorescence; actives lie on both sides; F/F0 rise rate, 10–20 s post-thallium; normalized thallium flux at 10 µM; 23% of 3,700 active; AID 1715;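 active means thallium flux slope more than 3 SD above or below the plate's solvent-only control mean, mostly below; inconclusive means the two repeat wells disagreed; inactive means no significant shift from solvent-only controls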;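 further: raw slope with 0.1% DMSO as baseline and bumetanide as block control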
HEK counter1 = acts in parental HEK cells, KCC2 counter-screen. thallium flux rate (normalised fluorescence) at 10 µM. 46% of 3,700 active. shares compounds with Cl transport mod. HEK293 parental cells, thallium flux FluoZin2, ouabain; baseline-ratio fluorescence slope, 10–20 s after thallium;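 active means thallium flux rate significantly above the same plate's solvent-only control wells, beyond their mean plus 3 SD; inconclusive means the two replicate wells gave conflicting results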
KCC2 retest ouab = confirmation of human KCC2 modulators with ouabain. shares compounds with Cl transport mod. 48% of 3,700 active. AID 1717. HEK293-KCC2, thallium flux FluoZin2 fluorescence; bidirectional: low = inhibitor, high = activator. raw Tl+ flux slope (below DMSO = inhibition, above = activation) at 10 µM;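 active means thallium flux slope beyond 3 SD from same-plate DMSO control mean in most replicates, usually higher, sometimes lower; inconclusive means repeat tests gave conflicting results; inactive means no significant difference from controls in most replicates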;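 further: slope of initial-normalized fluorescence between seconds 10 and 20 after thallium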
HEK293 Tl flux2 = parental HEK flux effect, counter-screen 2; thallium flux slope at 10 µM; HEK293 parental, thallium flux FluoZin-2 fluorescence slope; 33% of 3,700 active; shares compounds with Cl transport mod;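 active means thallium flux slope above the same plate's solvent-control mean plus 3 SD in both duplicate wells; inconclusive means duplicate wells that disagreed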;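 further: run without ouabain in cells lacking the KCC2 cotransporter; slope of fluorescence scaled to its starting value between 10 and 20 s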
An asterisk follows results filed as active; ? = inconclusive; nt = not tested or not shown. Rows were chosen to be rich in hits. Some 3.3% of all compounds tested hit in one or more screens of this group.

SMILES	Efflux pump inh	PHOSPHO1 inh	H9c2 protect	Calb FLC	Cl transport mod	KCC2 secondary	KCC2 bumet counter	KCC2 sec2	HEK counter1	KCC2 retest ouab	HEK293 Tl flux2
O=C(Nc1ccc(F)cc1)N1CCN(C(=O)C2CCCO2)CC1 (centres undefined)	0	37	4	0	nt	nt	nt	nt	nt	nt	nt
COc1cccc2sc(NNC(=O)C3COc4ccccc4O3)nc12 (centres undefined)	0	-14	18	-8	20*	0.021*	0.03*	?	0.019*	0.026*	0.021*
CC(C)=CCC/C(C)=C/CNC(=O)C[C@H]1C[C@H](C(=O)N(C(C)C)C(C)C)[C@@]2(C)c3[nH]c4cc(CCC(=O)N(C)C)ccc4c3CCN2C1=O	0	nt	-13	nt	nt	nt	nt	nt	nt	nt	nt
O=C(NN=C1CCCC1)c1sc2ccccc2c1Cl	0	-32	14	2	11*	0.0057	0.023*	0.031	0.022*	?	0.019*
COC(=O)C(NC(C)=O)(Nc1sc2c(c1C(N)=O)CCCC2)C(F)(F)F (centres undefined)	0	9	6	1	nt	0.0082	0.0059	0.029	0.0069	0.02	0.0097
COc1ccc(N(CC(=O)Nc2cccc(C)c2C)S(=O)(=O)c2c(C)n[nH]c2C)cc1	0	18	9	-10	nt	0.019	0.0051	0.024*	0.0075	0.015	0.01
Cc1cccc(OCc2nnc(SCC(=O)Nc3ccc(N4CCOCC4)cc3)o2)c1	0	31	-2	-1	nt	nt	nt	nt	nt	nt	nt
O=C1CCC/C(=N/NC(=O)c2sc3ccccc3c2Cl)C1	0	5	5	4	-0.51	nt	nt	nt	nt	nt	nt
O=C(c1ccc(S(=O)(=O)Cc2ccccc2F)c([N+](=O)[O-])c1)N1CCCCCC1	0	-1	0	11	-0.13	nt	nt	nt	nt	nt	nt
COc1ccc(C(=O)NNC(=S)NC(=O)c2ccc(Br)o2)cc1OC	0	-68	38	-1	6.3*	0.0065	0.021*	0.038*	0.02*	?	0.021*
CSC(=Nc1ccccc1)N=C(SCc1ccccc1)N(C)C	nt	nt	-20	nt	nt	nt	nt	nt	nt	nt	nt
COc1cc(-c2noc(C)c2C(=O)NCCc2ccccc2)cc(OC)c1OC	0	nt	-1	nt	nt	nt	nt	nt	nt	nt	nt
O=C(CNC(=O)/C(=C/c1ccccc1)NC(=O)c1ccc(Br)cc1)OCc1ccccc1	0	-3	6	6	-6.9*	0.0078	0.0057	0.022*	0.0064	0.011*	0.009
CCCCC(=O)Nc1ccc(NC(=S)NC(=O)c2ccco2)cc1OC	0	29	0	7	13*	0.022*	0.047*	?	0.02*	0.026*	0.022*
Cc1c(COc2ccc3ccccc3c2)nnn1CC(=O)NS(=O)(=O)c1ccccc1C(F)(F)F	nt	nt	7	nt	nt	nt	nt	nt	nt	nt	nt
COc1ccc2[nH]c(C)c(C(=O)CN(C)CC3OCCO3)c2c1	0	18	nt	13	-0.77	nt	nt	nt	nt	nt	nt
O=c1cc(-c2ccc(O)c(O)c2)oc2c1ccc1ccccc12	0	nt	49	nt	nt	nt	nt	nt	nt	nt	nt
CCCc1cc(=O)[nH]c(SCC(=O)c2ccc3c(c2)NC(=O)CO3)n1	0	28	2	-6	11*	0.016	0.0041	0.029	0.0074	0.017	0.0095
C(=N\n1cnnc1)/c1ccc(N2CCOCC2)cc1	0	-8	-5	-2	-0.44	nt	nt	nt	nt	nt	nt
CN(C)Cc1cc(C(C)(C)C)cc(C(C)(C)C)c1O	0	33	-4	2	-0.17	nt	nt	nt	nt	nt	nt
Cc1ccc(C(=O)CCC2CCCC2=O)cc1 (centres undefined)	0	40	-3	1	1.3	nt	nt	nt	nt	nt	nt
CCOc1ccc(Nc2nc(NCCN3CCOCC3)nc(OC)n2)cc1	0	4	-2	-5	nt	0.0088	?	0.035	0.0078	0.019	0.012
Cc1ccc2sc(NNC(=O)C3COc4ccccc4O3)nc2c1C (centres undefined)	0	-4	36	nt	6.5*	0.008	0.042*	0.032	0.017*	?	0.012*
COCC(=O)N1C[C@H]2CON(C)[C@H]2C[C@H]1c1ccc(N2CCCCC2)cc1	nt	nt	9	nt	nt	nt	nt	nt	nt	nt	nt
S=C(c1ccccc1)N1CCN(c2ccccc2)CC1	nt	nt	-3	nt	nt	nt	nt	nt	nt	nt	nt
SMILES	Efflux pump inh	PHOSPHO1 inh	H9c2 protect	Calb FLC	Cl transport mod	KCC2 secondary	KCC2 bumet counter	KCC2 sec2	HEK counter1	KCC2 retest ouab	HEK293 Tl flux2
COC(=O)c1cnn(-c2ccccc2)c1/C=N/NC(=S)Nc1ccccc1	0	-3	4	-6	9.2*	0.0094	0.019*	0.03	0.012*	0.029*	0.01
Cc1c(O)ccc(/C(Cc2ccc3ccccc3n2)=N\O)c1O	0	12	-9	14	-4.9*	0.008	0.0039	0.029	0.0064	0.015*	0.0095
CSc1nnc(-c2cnccn2)n1CCCN1CCCC1=O	0	11	-1	-1	8.2*	0.0073	0.0043	0.032	0.0074	0.02	0.01
Oc1c(N=NC(=S)Nc2ccccc2F)c2ccccc2n1Cc1ccccc1	0	-16	2	1	21*	?	0.046*	0.032	?	0.03*	?
CC(C)(C)c1ccc(NC(=O)C(=O)C2C(=O)Nc3ccccc32)cc1 (centres undefined)	0	40	-14	30	7.9*	0.0057	0.025*	?	0.018*	0.028*	0.02*
Cc1ccc2c(c1)c1c(n2CCc2ccc(C)nc2)CCN(C)C1	0	nt	9	nt	nt	nt	nt	nt	nt	nt	nt
O=C(NC(=S)Nc1ccc2c(c1)OCCO2)c1ccco1	0	38	-11	24	100*	0.023*	0.1*	0.04	0.083*	0.07*	0.042*
CC(C)C[C@@H]1NC(=O)N(CCCn2ccnc2)C1=O	0	15	16	0	nt	nt	nt	nt	nt	nt	nt
COc1ccc2nc(SCC(=O)Nc3ccc4c(c3)OCCO4)[nH]c2c1	0	38	-2	6	-2.5*	0.0072	0.0048	0.03	0.0073	0.02	0.011
COc1ccccc1CNc1n[nH]c(NCc2ccccc2OC)n1	0	-14	-3	-1	nt	?	0.005	0.03	0.0075	0.018	0.011
COc1ccc(C2C3=C(CC(C)(C)CC3=O)N(CCN3CCOCC3)C3=C2C(=O)CC(C)(C)C3)cc1	0	20	28	-8	-0.74	nt	nt	nt	nt	nt	nt
